Assay outcomes as filed in PubChem BioAssay.
Compounds with a hit are over-represented: about 4% of the library has one in this group of screens.
Rv3671c protease – inhibitors of M. tuberculosis serine protease Rv3671c. inhibition, % at 5.96 µM. actives 0.048% (n = 320,000). AID 2606; in the data active = inhibition above about 38%;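 also: extracellular domain of Rv3671c used as enzyme; 0% = enzyme with DMSO and 100% = no enzyme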
Target sequence (P9WHR9 whole entry, looked up, the tested form may be a part): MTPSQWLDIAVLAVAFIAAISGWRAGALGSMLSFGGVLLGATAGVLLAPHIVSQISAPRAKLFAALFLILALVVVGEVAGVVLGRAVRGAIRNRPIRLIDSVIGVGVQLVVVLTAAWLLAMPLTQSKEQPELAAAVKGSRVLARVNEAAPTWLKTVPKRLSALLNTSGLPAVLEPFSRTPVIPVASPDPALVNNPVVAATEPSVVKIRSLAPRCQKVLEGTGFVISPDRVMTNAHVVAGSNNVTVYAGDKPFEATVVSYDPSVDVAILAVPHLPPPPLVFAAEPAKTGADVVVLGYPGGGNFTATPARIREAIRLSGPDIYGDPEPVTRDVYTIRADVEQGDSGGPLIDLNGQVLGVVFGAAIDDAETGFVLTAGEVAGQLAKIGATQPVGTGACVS
Mtb bLac sens – beta-lactam sensitization of Mtb H37Rv; M. tuberculosis H37Rv growth with meropenem, percent inhibition; inhibition, % at 25 µM; actives 0.27% (n = 330,000); AID 434955; call rule not given here;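 also: growth measured after seven days incubation then overnight dye step; 0% = bacteria only wells and 100% = bacteria with antibiotic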
Mtb FBA inh – inhibitors of M. tuberculosis fructose-bisphosphate aldolase; P9WQA3; purified M. tuberculosis FBA, fluorescence read-out; inhibition, % at 1 µM; actives 2.3% (n = 360,000); AID 588726; in the data active = inhibition above about 27%;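 also: 0% = vehicle and 100% = reference inhibitor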
GDH-TPI counter – counter-screen for M. tuberculosis FBA inhibitors: GDH-TPI coupled enzymes; inhibition, % at 4.8 µM; actives 1.2% (n = 360,000); GDH-TPI coupled enzyme counterscreen, NADH absorbance; in the data active = inhibition above about 30%;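 also: 0% = DMSO wells and 100% = wells lacking the enzyme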
Mtb UGM inh – inhibitors of M. tuberculosis UDP-galactopyranose mutase. P9WIQ1. inhibition, % at 10 µM. AID 504406. actives 0.06% (n = 320,000). purified UGM, fluorescence polarization probe displacement; in the data active = inhibition above about 10%, passing the limit was not always enough
RecA intein inh – Mtb RecA intein splicing inhibition; AID 2221; cell-free RecA intein splicing, fluorescence; inhibition, % (concentration not given with the values); actives 0.75% (n = 290,000); P9WHJ3; in the data active = inhibition above about 30%;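 also: 0% = vehicle wells and 100% = reference inhibitor control wells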
Numbers without * were called inactive.

Screening COc1ccc(-c2csc(NC(=O)CSC(C)C(=O)Nc3cc(C)on3)n2)cc1OC (stereo not given) returned Rv3671c protease 2, Mtb bLac sens 2, Mtb FBA inh -1, GDH-TPI counter -7 and Mtb UGM inh 1.
For NS(=O)(=O)c1ccc(N2N=C(c3ccccc3)CC2c2ccccc2)cc1 (stereo not given) the results were Rv3671c protease 6, Mtb bLac sens 20, Mtb FBA inh active, GDH-TPI counter 12, Mtb UGM inh 0 and RecA intein inh -43.
Screening CCOc1ccc(OCCC(=O)OCC(=O)NCc2ccccc2)cc1 returned Rv3671c protease 4, Mtb bLac sens 5, Mtb FBA inh 0, GDH-TPI counter 12, Mtb UGM inh 2 and RecA intein inh 5.
CCc1nc2ccc(C(=O)NCc3ccc4c(c3)OCO4)cn2c1N(CCC(C)C)CCN(C)C was read as Mtb FBA inh 6 and GDH-TPI counter 14.
Screening CCCOc1ccc(NC(=O)C2CC(=O)N/C(=N/N=C(C)/C=C/c3ccc(N(C)C)cc3)S2)cc1 (stereo not given) returned Rv3671c protease 5, Mtb bLac sens 99, Mtb FBA inh -3, GDH-TPI counter 32*, Mtb UGM inh 3 and RecA intein inh -44.
Screening CC(=O)Nc1cccc(-c2cc3c(c4c2ccn4C)C2CCC3O2)c1 (stereo not given) returned Mtb FBA inh 161*.
`COC(=O)c1ccc(S(=O)(=O)N2CCCCCC2)cc1` gave Rv3671c protease 4, Mtb bLac sens -6, Mtb FBA inh -5, GDH-TPI counter 47*, Mtb UGM inh -1 and RecA intein inh -2.
`COc1cccc2c1cc1c(=O)n(CC(=O)N3CCC(C)CC3)nc(C)n12` gave Rv3671c protease 2, Mtb bLac sens inconclusive, Mtb FBA inh active, GDH-TPI counter 10, Mtb UGM inh -2 and RecA intein inh -2.
For Cc1cc(/C=C(\C#N)C(=O)OCC#N)c(C)n1CC(C)C the results were Rv3671c protease -6, Mtb bLac sens 9, Mtb FBA inh 1, GDH-TPI counter 8, Mtb UGM inh 0 and RecA intein inh 1.
COCCCn1c(C(=O)N2CCOCC2)cc2c(=O)n3ccccc3nc21 was read as Rv3671c protease 5, Mtb bLac sens -3, Mtb FBA inh active, GDH-TPI counter 13, Mtb UGM inh 0 and RecA intein inh -95.
Screening CNC(=O)N(O)C1N(/N=C/c2cccnc2)C(=S)SC1(C)C (stereo not given) returned Rv3671c protease 7, Mtb bLac sens -7, Mtb FBA inh -1, GDH-TPI counter 17, Mtb UGM inh -1 and RecA intein inh -11.
For Cc1ccc(C(=O)N2CCC(Cc3ccccc3)CC2)cc1S(=O)(=O)N1CCOCC1 the results were Mtb FBA inh 5 and GDH-TPI counter -1.
Screening O=c1[nH]ncc(N/N=C/c2ccccc2)c1Cl returned Rv3671c protease 3, Mtb bLac sens 2, Mtb FBA inh 0, GDH-TPI counter 80* and RecA intein inh 0.
For COc1cc2c(cc1OC)-c1cc(OCCN3CCOCC3)nc(=O)n1CC2 the results were Rv3671c protease -4, Mtb bLac sens 4, Mtb FBA inh active, GDH-TPI counter 32*, Mtb UGM inh 1 and RecA intein inh -11.
`CNc1cnc(-c2ccc(C(=O)N3CCOCC3)cc2)cn1` gave Mtb FBA inh active and GDH-TPI counter 16.
Screening CCN(C(=O)CSc1nc2ccccc2o1)c1c(N)n(Cc2ccccc2)c(=O)[nH]c1=O returned Rv3671c protease -2, Mtb bLac sens 1, Mtb FBA inh 5, GDH-TPI counter 3, Mtb UGM inh 0 and RecA intein inh -1.
For Cc1ccc(C(=O)N2CCC2(C)C(=O)NC(C)C)cc1 (stereo not given) the results were Mtb FBA inh 0 and GDH-TPI counter 4.
For CCCCNC(=O)CCC(=O)Nc1ccc2nc(N3CCC(C)CC3)cc(C)c2c1 the results were Rv3671c protease -12, Mtb bLac sens 7, Mtb FBA inh 68*, GDH-TPI counter 9, Mtb UGM inh -1 and RecA intein inh 0.
For COc1cc2c(cc1OC)-c1cc(NC3CC3)nc(=O)n1CC2 the results were Rv3671c protease 1, Mtb bLac sens 12, Mtb FBA inh 6, GDH-TPI counter 37*, Mtb UGM inh 0 and RecA intein inh -4.
N#CC(C#N)=C1C=CC=CN1/C(=C\c1ccco1)C(=O)c1ccc(Cl)cc1 was read as Rv3671c protease -40, Mtb bLac sens 2, Mtb FBA inh 4, GDH-TPI counter 44* and Mtb UGM inh -1.
For CCOC1=C2[C@@H](CN(S(=O)(=O)c3ccc(C)cc3)[C@H]2c2cccc3ccccc23)[C@H]2C(=O)N(C3CCCCC3)C(=O)[C@H]2C1 the results were Mtb FBA inh 2.
For CCOC(=O)C1CCCN(c2cc(NCCCO)c([N+](=O)[O-])c3nonc23)C1 (stereo not given) the results were Rv3671c protease -8, Mtb bLac sens -10, Mtb UGM inh 3 and RecA intein inh -6.
For COC(=O)C(NC(=O)c1ccccc1)=C(C)C the results were Rv3671c protease 1, Mtb bLac sens -4, Mtb FBA inh 2, GDH-TPI counter 6, Mtb UGM inh 1 and RecA intein inh -2.
`CCn1c(N)c(C(=O)NC2CCCCC2)sc1=S` gave Rv3671c protease 2, Mtb bLac sens 7, Mtb FBA inh 0, GDH-TPI counter 43*, Mtb UGM inh -1 and RecA intein inh -1.
`O=C(CN1C(=O)S/C(=C\C=C\c2ccccc2)C1=O)Nc1cccc(O)c1` gave Rv3671c protease -98, Mtb bLac sens 28, Mtb FBA inh -3, GDH-TPI counter 32*, Mtb UGM inh -3 and RecA intein inh 5.
Screening COc1ccc(/C=C2\SC(N)=NC2=O)cc1 returned Mtb bLac sens 3, Mtb FBA inh 1, GDH-TPI counter 30, Mtb UGM inh 0 and RecA intein inh -1.
CCN(CC)Cc1c(O)ccc2c(C)c(CC(=O)OC)c(=O)oc12 was read as Rv3671c protease -2, Mtb bLac sens -17, Mtb FBA inh active, GDH-TPI counter 24, Mtb UGM inh -2 and RecA intein inh -136.
COc1ccc(-n2c(SC)nc3sc4c(c3c2=O)CCN(C)C4)cc1 was read as Mtb FBA inh 11, GDH-TPI counter 26 and RecA intein inh -9.
